This is a sample that favours compounds with a hit; in the whole collection about 8% have one here.
SARS PLP yeast: inhibitors of SARS-CoV papain-like protease in yeast; hit rate 0.19% among 330,000; Potency, µM (top dose mostly 32.9 µM), most hits filed as activators; S. cerevisiae expressing SARS-CoV PLpro, growth rescue; calls by dose curve; also: nearly all actives have a fitted effect of over 55% in size
Lassa entry inh: blocks Lassa virus binding to or entry into cells. Lassa virus pseudotype entry inhibition, cell reporter. Potency, µM (highest dose often 37.9 µM), hits mostly inhibitors. hit rate 1.2% among 300,000; calls by dose curve; tested in HEK293 cells; also: nearly all actives have a fitted effect of over 50% in size
FMDV antiviral: antivirals against foot and mouth disease virus; hit rate 1.2% among 410,000; Potency, µM (doses to about 57.9 µM), hits mostly inhibitors; AID 1159524; FMDV antiviral cell-based qHTS; calls by dose curve; tested in HEK293T cells; also: read-out not given here; nearly all actives have a fitted effect of over 45% in size
HCV inh: HCV inhibition | Huh7.5.1 HCVcc-Cre infection, luciferase reporter, 44 h | Potency, µM (highest dose often 41.8 µM), actives largely listed as inhibitors | AID 651820 | hit rate 3.4% among 340,000; active = well fitted inhibition curve with a large enough effect; inconclusive = small, poorly fitted or top-dose-only effect, or another doubt; inactive = no such curve, though single readings can be large or run the other way
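Seed cells (1,000/well) for 4 h; treat with compound and infect with HCVcc-Cre, moi about 0.5. Incubate 44 h, then detect luciferase activity.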
MARV entry inh: inhibitors of Marburg virus binding or cell entry; AID 540276; hit rate 1.8% among 300,000; Potency, µM (titrated, usually from 37.8 µM), hits mostly inhibitors; Marburg virus pseudotyped entry inhibition, cell reporter; calls by dose curve; tested in HEK293 cells
HCMV inh: human cytomegalovirus inhibition. HFF cells, HCMV-luciferase reporter, 72 h; stronger effect = lower value. activity change, negative = inhibition, % at 57.5 µM. hit rate 4.5% among 410,000; in the data active = activity change below about -60%; inconclusive = no clear call, values can overlap the other calls; inactive = above about -39%
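Inhibition of viral replication was scored as loss of reporter luminescence in HFFs infected with HCMV-luciferase (MOI 1 PFU/cell) for 72 h; compounds tested at 2 doses, normalized to buffer and Salinomycin controls.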
A number is an active result; 0 = inactive; ? = inconclusive; - = no result shown; ! = a repeat was not active; [ ] = another dose, or the depositor's remark.

SMILES | SARS PLP yeast | Lassa entry inh | FMDV antiviral | HCV inh | MARV entry inh | HCMV inh
COc1ccc(-c2cc(NC=O)c3ncc(-c4ccc(OC)c(OC)c4)n3c2)cn1 | - | - | - | - | - | 0
COc1ccc(-c2noc(-c3ccccc3C(=O)Nc3cccnc3)n2)cc1OC | 0 | 0 | - | 8.9µM | 0 | 0
COc1cc(=O)n2c(c1C(=O)NC(C)c1ccco1)CCN(Cc1ccccc1Cl)CC2 (stereo unspecified) | - | - | 0 | - | - | -
CC(C)Oc1ccc(C(=O)N2CCN(C(=O)c3ccco3)CC2)cc1 | 0 | 0 | 0 | 0 | 0 | 0
C/C(=C\c1ccc(N)cc1)c1nc2ccccc2[nH]1 | 0 | - | 0 | 0 | - | 0
CCCN1C(=O)COc2ccc(C(=O)c3ccccc3C(=O)O)cc21 | 0 | 0 | 0 | 0 | 0 | 0
O=C(Nc1ccccc1)C1=C(c2ccccc2)S(=O)(=O)CCS1(=O)=O | 0 | ? | 14µM | ? | 2.8µM | -93
COc1ccc(Br)cc1-c1nc2c(c(=O)[nH]c(=O)n2Cc2ccccc2)n1C | 0 | ? | 0 | 0 | 0 | 0
CC(=O)Nc1cccc(C(=O)/C=C/c2ccc(C)cc2)c1 | 0 | ? | ? | 12.6µM | ? | 0
CC(C)c1ccc(NC(=O)N[C@H]2CC[C@@]34CCCN3C(=O)CCC[C@H]4[C@H]2C)cc1 | - | - | - | - | - | 0
Clc1ccc(OCc2cc(-c3ccccc3)no2)c(Cl)c1 | 0 | 11.2µM | 0 | 0 | 7.08µM | 0
OC(c1cccc(CN2CCCCC2)c1)c1ncc(-c2cccc3ccccc23)[nH]1 (stereo unspecified) | - | - | 0 | - | - | 0
CCOC(=O)N1CCN(C(=O)c2cc3c(s2)-c2ccc(Cl)cc2S(=O)(=O)C3)CC1 | 0 | - | ? | 0 | - | -62.0
NC(=S)N/N=C/c1ccccc1OCCSc1ccc(Cl)cc1 | 0 | 3.66µM | 35.5µM | ? | ? | -69.2
Cc1nn(Cc2ccc(Cl)cc2)c(C)c1NC(=O)Cn1nc([N+](=O)[O-])c(Cl)c1C | 0 | 0 | 0 | 3.2µM | ? | 0
Cc1ccc(Cl)cc1Nc1nn2c(=O)c3ccc(C(=O)NC(C)c4ccccc4)cc3nc2s1 (stereo unspecified) | - | 0 | 0 | - | - | 0
CC(=O)/C(C#N)=C1\NC(=O)C(Cc2ccccc2Cl)S1 (stereo unspecified) | 0 | 2.3µM | 0 | 0 | ? | -95
CCCCNc1c(-c2ccc(SC(C)CC)c(OC)c2)nc2ccc(C)cn12 (stereo unspecified) | 0 | - | 22.4µM | 10µM | - | -94.3
COc1cc(NC(=O)c2cc(Cl)ccc2Cl)ccc1NC(=O)c1cc2ccccc2o1 | - | 0 | 0 | - | - | ?
Cc1ccc(S(=O)(=O)NC2=C(N3CCN(Cc4ccccc4)CC3)C(=O)c3ccccc3C2=O)cc1 | 0 | 0 | 0 | 0 | 0 | -65
CSc1nc(-c2ccccc2)cc(C)c1C#N | 0 | 0 | 0 | 10µM | 0 | 0
CCOC(=O)c1sc(=S)n(C)c1NC(=O)c1ccc(OC)cc1 | 0 | 0 | 0 | 0 | 0 | 0
O=C1C(=O)c2c(C(=O)c3ccccc3)coc2-c2ccccc21 | 0 | ? | 0 | 11.2µM | ? | -92.8
Cc1ccc(OCCOCCNC(C)C)c(Br)c1 | 0 | 0 | 0 | ? | ? | 0
CCN(Cc1ccncc1)Cc1ccc2c(c1)CN(C(=O)c1ccc(C)cc1)CCO2 | - | - | 0 | - | - | -
SMILES | SARS PLP yeast | Lassa entry inh | FMDV antiviral | HCV inh | MARV entry inh | HCMV inh
O=[N+]([O-])c1cc(C(F)(F)F)ccc1N1CCN(S(=O)(=O)c2ccc3ccccc3c2)CC1 | 0 | 0 | ? | 6.31µM | 11.2µM | -69.0
COc1cccc(NC(=O)/C=C/c2ccc([N+](=O)[O-])cc2)c1 | 0 | 0 | 0 | ? | ? | 0
CCOC(=O)C1(CCCc2ccccc2)CCN(Cc2nccn2CC)CC1 | 0 | ? | ? | 10µM | ? | ?
COc1ccc(NC(=O)c2c(NCc3cccs3)sc3c2CCCC3)c(OC)c1 | - | ? | 0 | - | - | 0
COc1ccc(N(CCOc2ccccc2)S(=O)(=O)c2ccccc2)cc1 | 0 | - | 0 | 0 | - | 0
CCCCN1CC(=O)N2[C@H]3c4cc(Cl)ccc4OC[C@@H]3[C@H](c3ccccc3)[C@]2(C)C1=O | 0 | - | 0 | 0 | - | 0
CCOC(=O)c1c(NC(C)=O)sc2c(OCCN(CC)CC)c(Br)ccc12 | 0 | - | 0 | 13µM | - | ?
CNc1nc2cnc(Nc3cccc(F)c3)cc2n1-c1cccc(C(F)(F)F)c1 | - | - | - | - | - | 0
Cc1ccccc1CNC(=O)C(=O)NCCC1CCCCN1S(=O)(=O)c1cccs1 (stereo unspecified) | 0 | ? | 0 | ? | 10µM | 0
Cc1ccc(S(=O)(=O)N2CCOCC2)cc1NC(=O)COC(=O)CSc1ccc(Br)cc1C | 0 | 0 | 0 | 0 | 0 | -96
NC(=O)C1Cc2ccccc2CN1C(=O)c1cc(C2CC2)nn1-c1ccccc1 (stereo unspecified) | 0 | - | 0 | ? | - | -77
NS(=O)(=O)c1ccc(NC(=O)C2Cc3ccccc3N2C(=O)c2ccccc2)cc1 (stereo unspecified) | - | 0 | 0 | - | - | 0
COc1ccc(-n2c(C)cc(/C=N/Nc3nnc(C)n3N)c2C)cc1 | 0 | 0 | 0 | 11µM | ? | 0
COC(=O)c1cccc(Nc2c(-c3ccc(SC)cc3)nc3nc[nH]n23)c1 | - | 0 | 0 | - | - | 0
O=C(Nc1c(C(=O)N2CCC(N3CCCCC3)CC2)oc2ccccc12)c1ccc(F)cc1 | 0 | - | 0 | 13µM | - | 0
CCOC(=O)CNS(=O)(=O)c1cc(-c2n[nH]c(=O)c3ccccc23)ccc1C | 0 | 0 | 0 | 0 | 0 | 0
COc1ccc(C(CC(=O)N2CCCC(C)C2)c2c(OC)cc(OC)c3c(-c4ccccc4)cc(=O)oc23)cc1 (stereo unspecified) | 0 | - | 0 | ? | - | -68
COc1ccc(-c2noc(CNC(=O)c3ccccc3Br)n2)cc1 | - | 0 | 0 | - | 0 | -63
CN1C(=O)CC(C(=O)Nc2ccc(C(=O)O)cc2)SC1=Nc1ccc(Cl)cc1 (stereo unspecified) | - | 0 | 0 | - | - | 0
O=[N+]([O-])c1cc(C(F)(F)F)ccc1NCCCCNS(=O)(=O)c1ccc(Cl)cc1 | 0 | 0 | ? | ? | ? | -73
CCSc1nnc(NC(=O)NC(C)(C(F)(F)F)C(F)(F)F)s1 | 0 | ? | 0 | 0 | ? | -67.2
O=C(Cc1ccc(Cl)cc1)NC1CCCN(Cc2ccccc2F)C1 (stereo unspecified) | 0 | - | 0 | 0 | - | 0
COc1cc(OC)cc(-c2c(-c3cccs3)c3cc(-c4cnc(OC)nc4)ccc3n2C)c1 | 0 | - | ? | ? | - | -78
CCCCn1nnnc1C(CCc1ccccc1)N1CCC(n2c(=O)[nH]c3ccccc32)CC1 (stereo unspecified) | - | - | 20µM | - | - | -101.3
COc1ccc(NC(=O)COc2ccc(C)c(C)c2)cc1S(=O)(=O)N1CCCCC1 | 0 | ? | ? | ? | ? | 0
CCOC(=O)C(C)N1C(=O)S/C(=C/c2cc(C)n(-c3ccccn3)c2C)C1=O (stereo unspecified) | 0 | 0 | 0 | 10µM | ? | 0
Cc1ccc(NC(=O)N2CCC(CN3CCCCCC3)CC2)c(Cl)c1 | - | 0 | 0 | - | - | ?
COc1ccc(-n2c(=O)c3ccccc3c3ccccc3c2=O)c(OC)c1 | 0 | 0 | ? | 0 | 0 | 0

High-throughput results as filed in PubChem.
